The source of these data is the supplement of paper PMC12632987.

Over roughly 4,500 sequences, “median log2 fold change of GCK-ALFA target abundance (FLAG IP / Myc IP barcode read proportion)” has its median near 0.078; the lowest 2% begin near -0.6. Many of the other results were omitted from the sample, so the lowest values are more common in it than they were.

The chains are these.
B1: GBRAP_52_6205 (protein)
chain: MHERMRAHARELVALVKAGDLDAARAYARELARTLNEEELELLGEELVELAKTAAPEDLDAIFKAAEILSDVLEEEGFDEALADGLLNRVAAALYERELK
B2: GBRAP_160_4347 (protein)
chain: MEAAEKLIKELKEATERVIAEVDKLSVEQVAVVAAGEFGAVAMEAAEDERYSDEMVDVIIDAQDKILAFLDENKDASPEEIKEGIKKITEEAIKKIKEIA
B3: GBRAP_160_4081 (protein)
chain: SAAHEKLIKEVTEIFDEALKMMEGVTPAEAVAIALVALGEVALLIEEEEELSEEDKDKLLALVDAAEAEVRAAADATVAELKALLERHRDEIVAAIKALD
B4: GBRAP_35_5623 (protein)
chain: NTDKEIAEAVVAVLEDTLLAKDTVPADTFIDTAIKVARLGIEVAKELKEYKENAKKILEAVEKLLKAAKERAKETGAPEEKLKEIEKLLKEVEELKKKLE
B5: GBRAP_11_2643 (protein)
chain: KKEKLKKAAELAKKAIEALKKLLEEGVDNEELRKKIEELLEELSKLVKEYADESLKKLVEIAKELWKKSLEDPENAEEYVKNLLAALRVLSAELEEEIEE
B6: GBRAP_160_4726 (protein)
chain: SERIREFVERFEERFLETIEATEDESKEEQAAMFRGTAGEILMEALEEPFLSDEMEDVVAEELDALVAELEANWDASKEEKKAIVREHMERLRERLLALA
B7: GBRAP_160_4491 (protein)
chain: SAKVEEAKKEVKAIVDDAVDAIAEAPADQRAAIARAYAGDIVQTLLELGVVTDEQAETVLDTAEAGLAAVVAASAAGAAAAAAAAAALVATLNDMIKKFS
B8: GBRAP_14_3817 (protein)
chain: MEELKKKIKEILDDLYEELVEDIGLDEEKVKKLIDKALEEIFKALDDPEGSEEKIKEIMEKLKKEIEKLAAELGADEAAAARALVTDAEYEIDEAIEEAK

Chain of GABARAP, O95166 (O95166 whole entry, the tested form may be a part): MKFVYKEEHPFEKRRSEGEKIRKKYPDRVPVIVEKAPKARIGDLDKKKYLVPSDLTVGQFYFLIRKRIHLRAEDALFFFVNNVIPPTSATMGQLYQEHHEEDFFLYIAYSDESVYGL

The experiment deals with GABARAP, O95166. The experiment is described as follows: median log2 fold change of GCK-ALFA target abundance (FLAG IP / Myc IP barcode read proportion) (log2 ratio); each designed protein is fused to an ALFA-tag nanobody in HEK293 cells to bring the named protein to FLAG-tagged glucokinase (GCK); Myc marks an untargeted standard; higher = target protein stabilised (more abundant). The conditions noted are these: target protein: 3xFLAG-MCP-GCK-ALFA reporter; HEK293 landing pad (RPLP). The essentials:
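An ALFA-nanobody-fused binder library was recombined into HEK293 landing-pad cells and induced with 2 μg mL^−1 doxycycline. Cells were transfected with a plasmid expressing a FLAG-tagged target and a Myc-tagged standard. After 48 h, lysates underwent anti-FLAG and anti-Myc immunoprecipitation, and circular RNA barcodes were reverse transcribed, amplified and sequenced. Target abundance is the per-binder median log2 ratio of FLAG to Myc barcode read proportions. Barcodes needed ≥10^−7 proportion in both replicates, binders ≥3 barcodes per replicate, and a 10^−6 pseudocount was added; the two replicates were pooled.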
Take B1: the “median log2 fold change” value is -0.122.

For B2, the “median log2 fold change” value worked out at 0.152.

For B3, the “median log2 fold change” value was 0.134.

On to B4, for which the “median log2 fold change” value was -0.669.

Turning to B5, the “median log2 fold change” value was found to be 0.271.

B6: the “median log2 fold change” value is 0.0951.

Take B7: the “median log2 fold change” value was -1.1.

On to B8, for which the “median log2 fold change” value was -0.057.
